# Where “and” joins values, the source holds several entries; their conditions need not be identical. Equal values may be shown once. The whole screen tested about 290,000 compounds, of which about 3,000 (1%) were called active. The entries come from a sample that favours actives as a whole. Values without a mark were called inactive. No stated cut-off is given here; in the data, active means inhibition mostly above about 36% (no sharp cut-off); inactive means mostly below about 34%.
# Assay: NOD1 signaling inhibitors, primary screen, cell-based, luminescence, uHTS (AID 1578);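 further: HEK-293T reporter cells stimulated with the NOD1 agonist gamma-tri-DAP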
# Conditions: NOD1-driven NF-kB luciferase reporter cells, at 4 µM, stronger effect = higher value
row,SMILES,inhibition
1,COC(=O)C1=C(C)Nc2c(c(=O)n(C)c(=O)n2C)C1c1ccc(C)cc1 (configuration not stated),-27.5%
2,CC(C)[C@H]1COC(NC2=N[C@@H](C(C)C)CO2)=N1,75.5% (active)
3,CCCC(=O)NCC(c1cccs1)S(=O)(=O)c1ccc(Cl)cc1 (configuration not stated),-18%
4,Fc1ccccc1CNc1ncnc2sccc12,25.2%
5,CCOc1cc(/C=C2\COc3ccccc3C2=O)ccc1OCC(=O)N(C)C,30.7%
6,O=C(Nc1ccc(Cl)cc1)N(Cc1nc2ccccc2c(=O)[nH]1)Cc1cccs1,99.1% (active)
7,O=C(c1ccc(Sc2cccc(Cl)c2)c([N+](=O)[O-])c1)N1CCN(c2ccccn2)CC1,-34.4%
8,Cn1c(N2CCC(C(N)=O)CC2)nc2c1c(=O)n(Cc1ccc(Cl)cc1)c(=O)n2C,-1.5%
9,CN1CCC(OC(=O)Cc2ccc(Cl)cc2)CC1,-12.1%
10,Nc1c(-c2ccccc2)c(CSc2nc3ccccc3[nH]2)nn1-c1ccc(Cl)cc1,70.5%
11,Cn1c(=O)n(/N=C/c2ccccc2)c2ccccc21,-23.6%
12,Nc1nnnn1/N=C/c1ccccc1,-4%
13,COc1cc2c3c(c1)C1(C(=O)N3C(C)(C)C=C2C)C(C#N)=C(N)Oc2cc(C)oc(=O)c21 (configuration not stated),-10.4%
14,Cc1ccc(NC(=S)NNc2ncc(C(F)(F)F)cc2Cl)cc1,36.4%
15,CCCCc1nn2c(N)c(/C=C3\C=Nc4ccccc43)c(=O)nc2s1,79.1% (active)
16,O=C(CNC(=O)c1ccc2c(c1)OCO2)N/N=C/c1cccc([N+](=O)[O-])c1,-59.4%
17,CC(=O)/C(C#N)=C1\NC(=O)C(Cc2cc(Cl)ccc2Cl)S1 (configuration not stated),55% (active)
18,CC(C)(C)OC(=O)N1CCOCCOCCN(C(=O)OC(C)(C)C)CCOCCOCC1,4.4%
19,Cc1ccc(C)c(C(=O)CN2C(=O)c3ccccc3S2(=O)=O)c1,9.1%
20,Cc1ccc(C(=O)CSc2nnc(-c3ccccc3N)n2C)cc1,101% (active)
21,COc1ccc(N/N=C(\C#N)C(N)=O)cc1,-41.5%
22,CCSc1nnc(NC(=O)c2cccc(S(=O)(=O)N(C)c3ccccc3)c2)s1,-5.2%
23,Cc1nc2cc(NC(=O)Nc3ccccc3Cl)ccc2n1C,53% (active)
24,CCOC(=O)c1[nH]cnc1C(=O)Nc1cccc(OC)c1,-3.5%

row,SMILES,inhibition
1,CC(=O)[C@H]1CC[C@H]2[C@@H]3CCC4=CC(=O)CC[C@]4(C)[C@H]3CC[C@]12C,5.4% and -4.1%
2,O=C(NCCCn1ccnc1)/C(=C/c1ccccc1)NC(=O)c1ccccc1,32.8%
3,Cc1ccc(-n2c(C)n[nH]c2=S)cc1C,3.4%
4,c1ccc(OCCOCCN2CCOCC2)cc1,7.9%
5,C=CCn1c(COc2ccc(Cl)cc2)nnc1SCC(=O)N/N=C/c1ccccc1,1.1%
6,CC(C)CNC(=O)COC(=O)c1cc(Cl)cc(Cl)c1N,-25.7%
7,COc1cccc(NC(=O)CN2C(=O)COc3ccc(Cl)cc32)c1,26.8%
8,CCc1cccc2c(C(=O)COC(=O)c3c(C)noc3C)c[nH]c12,92.9% (active)
9,O=c1c2[nH]c3ccc(F)cc3c2ncn1CCN1CCOCC1,-10.5%
10,CCCc1[nH][nH]c(=O)c1C(c1ccc(Cl)cc1)C(C#N)C#N (configuration not stated),3.7%
11,O=C1c2ccccc2-c2onc3c(Oc4ccccc4)cc(O)c1c23,-15.3%
12,O=C(Cc1ccc(-c2ccccc2)cc1)Nc1ccccc1,-1.9%
13,CCCC[C@@H]1CNC(=S)N1CCC12CC3CC(CC(C3)C1)C2,-25.1%
14,COc1cccc2sc(/N=C/N(C)C)nc12,4.3%
15,COc1ccc(OC)c(NC(=O)Cc2c(C(=O)O)n(C)c3ccccc23)c1,-25.2%
16,COc1ccc(C(=O)/C=C/Nc2ccc(S(=O)(=O)Nc3nc(C)cc(C)n3)cc2)cc1OC,-18.8%
17,Cc1ccccc1S(=O)(=O)Cc1ccc(C(=O)NCCCN2CCN(C)CC2)o1,-8.5%
18,O=C(CSc1ncn[nH]1)NCCCc1ccccc1,-16.5%
19,O=C(NCc1ccccc1)c1ccc(Cn2cc(C(F)(F)F)ccc2=O)cc1,-8.1%
20,COc1ccc(CCNc2oc(COc3ccc(F)cc3)nc2C#N)cc1,-48.1%
21,C=CCOc1cccc(C(=O)/C=C2/C(=O)Nc3ccccc32)c1,-3.7%
22,CN1CCN(C(=O)/C(=C/c2ccccc2F)NC(=O)c2ccccc2)CC1,-17.7%
23,NS(=O)(=O)c1cc(C(=O)N2CCNC(=O)C2)ccc1Cl,70.4% (active)

# From PubChem BioAssay AID1578 (Sanford-Burnham Center for Chemical Genomics, 2009)
